The whole screen tested about 39,000 compounds, of which about 1,500 (3.8%) were called active. The entries come from a sample that favours actives as a whole.
tested on: HSkMC (human skeletal muscle cells); assay: cytotoxicity call (relative viability < 0.9); details: 10 µM

Row | Compound | cytotoxicity call
1 | COc1ccc([Si](C)(C)[C@@H]2[C@@H](CCn3cc([C@H](O)c4ccccc4)nn3)O[C@]3(C(=O)N(Cc4cccc(N5CCOC5=O)c4)c4ccccc43)[C@H]2C)cc1 | inactive
2 | CO[C@@H]1CN(C)C(=O)c2cc(NS(=O)(=O)c3cn(C)cn3)ccc2OC[C@@H](C)N(CCC(F)(F)F)C[C@H]1C | inactive
3 | CC1CC=CC=CC=CC=CC(OC2OC(C)C(O)C(N)C2O)CC2OC(O)(CC(O)CC3OC3C=CC(=O)O1)CC(O)C2C(=O)O (configuration not stated) | inactive
4 | C[C@@H]1CCCCO[C@@H](CN(C)Cc2ccc3c(c2)OCO3)[C@H](C)CN([C@H](C)CO)C(=O)c2cc(NC(=O)Nc3ccc4c(c3)OCO4)ccc2O1 | inactive
5 | COc1ccc2c3c([nH]c2c1)[C@@H](CO)N(C[C@]13CCN(CC1)Cc1ccccc1F)S(=O)(=O)c1cn(cn1)C | inactive
6 | COc1ccc(NC(=O)Nc2ccc3c(c2)C(=O)N([C@H](C)CO)C[C@H](C)[C@H](CN(C)Cc2ccc(C(F)(F)F)cc2)O3)cc1 | inactive
7 | C[C@H](CO)N1C[C@H](C)[C@H](CN(C)Cc2ccc(C(F)(F)F)cc2)OCCCC[C@H](C)Oc2ccc(NS(=O)(=O)c3ccccc3)cc2C1=O | inactive
8 | CCNC(=O)C[C@H]1C=C[C@H](NC(=O)C2CC2)[C@@H](CO)O1 | inactive
9 | C[C@@H]1CCCCO[C@@H](CN(C)S(=O)(=O)c2ccc(F)cc2)[C@@H](C)CN([C@@H](C)CO)C(=O)c2cc(NS(C)(=O)=O)ccc2O1 | inactive
10 | C[C@H](CO)N1C[C@H](C)[C@H](CN(C)C(=O)Nc2ccc(C(F)(F)F)cc2)Oc2ccc(NC(=O)CCC(F)(F)F)cc2CC1=O | inactive
11 | C[C@@H]1CCCCO[C@@H](CN(C)CC2CCCCC2)[C@@H](C)CN([C@H](C)CO)C(=O)c2cc(NC(=O)Nc3ccc(F)cc3)ccc2O1 | inactive
12 | CC(=O)N1CCO[C@H]2CCN(C(=O)c3cn(C)cn3)C[C@H]21 | inactive
13 | CC(C)NC(=O)Nc1ccc2c(c1)C(=O)N([C@@H](C)CO)C[C@@H](C)[C@@H](CN(C)S(C)(=O)=O)OCCCC[C@@H](C)O2 | inactive
14 | COc1cccc(NC(=O)N(C)C[C@H]2Oc3ncc(C#Cc4cccnc4)cc3C(=O)N([C@@H](C)CO)C[C@@H]2C)c1 | inactive
15 | C[C@H]1CN([C@@H](C)CO)C(=O)c2cccc(NC(=O)Nc3cccc4ccccc34)c2O[C@@H]1CN(C)C(=O)Nc1ccc(C(F)(F)F)cc1 | active
16 | COc1ccc(NC(=O)Nc2ccc3c(c2)C(=O)N([C@@H](C)CO)C[C@H](C)[C@H](CN(C)Cc2ccc4c(c2)OCO4)OCCCC[C@H](C)O3)cc1 | active
17 | C[C@H]1CN([C@@H](C)CO)C(=O)c2cccc(NC(=O)Nc3ccccc3)c2O[C@@H]1CN(C)Cc1ccc(Cl)c(Cl)c1 | active
18 | O=C(COC(=O)/C=C/c1cn(-c2ccccc2)nc1-c1ccc2c(c1)OCCO2)N[C@H]1CCS(=O)(=O)C1 | inactive
19 | O=C(NCCN1CCOCC1)[C@@H]1c2ccccc2C(=O)N(Cc2cc(C(F)(F)F)cc(C(F)(F)F)c2)[C@H]1c1ccc(CO)cc1 | inactive
20 | CC(=O)OC1CC2C(C)(C)C=CCC2(C)C2CCC3(C)C(c4ccoc4)OC(=O)C4OC43C12C (configuration not stated) | inactive
21 | C[C@@H]1CN([C@H](C)CO)C(=O)Cc2cc(NS(=O)(=O)c3ccc(Cl)cc3)ccc2O[C@@H]1CN(C)C(=O)Nc1cccc2ccccc12 | inactive

Row | Compound | cytotoxicity call
22 | C[C@H]1CN([C@@H](C)CO)C(=O)Cc2cc(NC(=O)C3CCCCC3)ccc2O[C@@H]1CN(C)Cc1ccc(-c2ccccc2)cc1 | inactive
23 | C[C@@H]1CCCCO[C@H](CN(C)Cc2ccccc2)[C@H](C)CN([C@H](C)CO)C(=O)c2cc(NC(=O)CCC(F)(F)F)ccc2O1 | inactive
24 | O=C(C[C@@H]1C[C@H]2c3cc(NC(=O)Nc4ccc(C(F)(F)F)cc4)ccc3O[C@H]2[C@H](CO)O1)NCc1ccc(Cl)cc1 | active
25 | C[C@@H]1CN([C@@H](C)CO)C(=O)c2ccccc2-c2ccccc2CO[C@@H]1CN(C)Cc1cccc(C(F)(F)F)c1 | active
26 | COc1ccc(CN(C)C[C@@H]2Oc3ccc(NC(=O)Nc4ccc(C(F)(F)F)cc4)cc3C(=O)N([C@@H](C)CO)C[C@H]2C)cc1 | active
27 | COc1ccc2c3c([nH]c2c1)[C@@H](CO)N(Cc1ccccc1)C[C@]13CCN(CC1)C(=O)Nc1cccc(c1)F | inactive
28 | CC1NC(=O)C2CCCN2C(=O)C(CC(N)=O)NC(=O)C2CSSCC(N)C(=O)NC3CSSCC(NC1=O)C(=O)NC(C(C)O)C(=O)NCC(=O)NC(C(=O)NC(Cc1ccc(O)cc1)C(=O)O)CSSCC(NC(=O)C(Cc1ccc(O)cc1)NC(=O)C(CCC(=O)O)NC3=O)C(=O)N2 (configuration not stated) | inactive
29 | O=C(O)CN1Cc2ccccc2C1=O | inactive
30 | C[C@H]1CN([C@@H](C)CO)C(=O)c2cccc(NC(=O)c3nc4ccccc4s3)c2O[C@H]1CN(C)S(=O)(=O)c1cn(C)cn1 | active
31 | Cc1ccc(S(=O)(=O)N(C)C[C@@H]2Oc3ccc(NS(=O)(=O)c4c(C)noc4C)cc3CC(=O)N([C@H](C)CO)C[C@H]2C)cc1 | inactive
32 | C[C@@H]1CN([C@@H](C)CO)C(=O)c2cc(C#CC3(O)CCCC3)cnc2O[C@@H]1CN(C)C(=O)Cc1ccccc1 | inactive
33 | C[C@@H]1CN([C@H](C)CO)C(=O)c2cccc(NC(=O)Nc3ccccc3)c2O[C@@H]1CN(C)S(C)(=O)=O | inactive
34 | Cc1ccc(S(=O)(=O)Nc2ccc3c(c2)C(=O)N([C@@H](C)CO)C[C@@H](C)[C@@H](CN(C)Cc2ccc(C(F)(F)F)cc2)OCCCC[C@H](C)O3)cc1 | inactive
35 | CC(C)NC(=O)Nc1cccc2c1O[C@@H](CN(C)C(=O)NC1CCCCC1)[C@@H](C)CN([C@@H](C)CO)C2=O | inactive
36 | COCC(=O)N1C[C@@H](C)[C@@H](OC)CN(C)C(=O)c2cc(NC(=O)c3ccc(OC)cc3)ccc2OC[C@@H]1C | inactive
37 | Cc1[nH]c(=O)[nH]c(=O)c1S(=O)(=O)N1CCN(c2ccccc2)CC1 | inactive
38 | CCCN(C)C[C@@H]1OCCCC[C@@H](C)Oc2ccc(NC(=O)Nc3ccc(OC)cc3)cc2C(=O)N([C@H](C)CO)C[C@@H]1C | inactive
39 | C[C@H]1CN([C@@H](C)CO)C(=O)Cc2cc(NC(=O)Nc3cccc4ccccc34)ccc2O[C@@H]1CN(C)C(=O)Nc1ccccc1 | inactive
40 | C[C@H]1CN([C@@H](C)CO)C(=O)Cc2cc(NC(=O)CCCCCC(=O)Nc3ccccc3N)ccc2O[C@H]1CN(C)S(C)(=O)=O | inactive
41 | C[C@H](CO)N1C[C@H](C)[C@@H](CN(C)S(=O)(=O)c2cccs2)Oc2ccc(NS(C)(=O)=O)cc2C1=O | inactive
42 | C[C@H](CO)N1C[C@H](C)[C@@H](CN(C)S(=O)(=O)c2ccc(Cl)cc2)Oc2ccc(NC(=O)CCN3CCOCC3)cc2C1=O | inactive

Row | Compound | cytotoxicity call
43 | COc1ccc(CN(C)C[C@H]2OCCCC[C@H](C)Oc3ccc(NC(=O)Nc4cccc5ccccc45)cc3C(=O)N([C@@H](C)CO)C[C@@H]2C)cc1 | inactive
44 | CCCNC(=O)C[C@@H]1CC[C@H]2[C@H](COc3ccc(NS(=O)(=O)c4ccccc4C)cc3C(=O)N2C)O1 | inactive
45 | CN1C(=O)c2cc(NC(=O)Cc3cccs3)ccc2OC[C@@H]2O[C@H](CC(=O)NCCc3ccncc3)CC[C@H]21 | inactive
46 | C[C@H](CO)N1C[C@H](C)[C@H](CN(C)CC2CCCCC2)Oc2c(NC(=O)c3nc4ccccc4s3)cccc2C1=O | inactive
47 | COc1ccc(S(=O)(=O)N2C[C@@H](O)COC[C@@H]3O[C@H](CC(=O)NCCCN4CCOCC4)CC[C@H]32)cc1 | inactive
48 | Cc1cc(-c2cc(OC(=O)c3ccccc3)ccc2Cl)cc2nnc(Nc3ccc(OCCN4CCCC4)cc3)nc12 | active
49 | Cc1cc(Oc2ccnc3cc(Cl)ccc23)ccc1Cl | inactive
50 | Cc1ccc(S(=O)(=O)Nc2ccc3c(c2)C(=O)N([C@@H](C)CO)C[C@@H](C)[C@@H](CN(C)Cc2ccc(C(F)(F)F)cc2)OCCCC[C@@H](C)O3)cc1 | active
51 | CCc1nc2ccccc2c(C(=O)Nc2cccc(Cl)c2)c1C | inactive
52 | CC(C)(O)C#Cc1ccc([C@H]2[C@@H](CO)N3CCCCN(S(C)(=O)=O)C[C@@H]23)cc1 | inactive
53 | C[C@@H]1CN([C@H](C)CO)C(=O)c2cc(NC(=O)Nc3ccc(C(F)(F)F)cc3)ccc2O[C@H]1CN(C)S(=O)(=O)c1ccc(Cl)cc1 | inactive
54 | COc1ccc2c3c([nH]c2c1)[C@H](CO)N(C[C@]13CCN(CC1)S(=O)(=O)c1cn(cn1)C)C(=O)Nc1ccc(cc1)F | inactive
55 | O=C(C[C@H]1CC[C@H]2[C@@H](COC[C@@H](O)CN2S(=O)(=O)c2ccc(Oc3ccccc3)cc2)O1)NC1CCC1 | inactive
56 | Cc1ccc(S(=O)(=O)N(C)C[C@@H]2Oc3c(NC(=O)C4CCOCC4)cccc3C(=O)N([C@H](C)CO)C[C@H]2C)cc1 | inactive
57 | COc1ccc2c3c(n(c2c1)C)[C@H](CO)N(C[C@]13CN(Cc2cccc(c2)F)C1)C(=O)C1CCOCC1 | inactive
58 | O=C(C[C@@H]1CC[C@H]2[C@@H](COC[C@@H](O)CN2S(=O)(=O)c2ccc(Cl)cc2)O1)NCCN1CCCC1 | inactive
59 | C[C@@H]1CCCCO[C@@H](CN(C)C(=O)NC2CCCCC2)[C@H](C)CN([C@@H](C)CO)C(=O)c2cc(NC(=O)Nc3ccccc3)ccc2O1 | inactive
60 | O=C(Nc1ccc(-c2nc3ccc(NC(=O)c4ccc(Cl)cc4)cc3[nH]2)cc1)c1ccc(Cl)cc1 | active
61 | Cc1noc(C)c1S(=O)(=O)Nc1ccc2c(c1)C(=O)N([C@H](C)CO)C[C@@H](C)[C@@H](CN(C)Cc1ccc(Cl)c(Cl)c1)OCCCC[C@H](C)O2 | active
62 | CN(C)CCOc1ccc(C(=C(CCCl)c2ccccc2)c2ccccc2)cc1.O=C(O)CC(O)(CC(=O)O)C(=O)O | active

— the antibiotic and cytotoxicity screens of Wong et al. (2023)
